Laboratory results: PubChem BioAssay AID1159580 (chemical genetic matrix, 2015)
“And” between values parts separate entries of the source, which are not always exact repeats. Equal values may be shown once. In all, about 5,500 compounds went through this assay and about 2,000 (36%) were called active. Roughly 18% stayed inconclusive and do not appear here. No stated cut-off is given here; in the data, active means normalized growth mostly below about 0.91 (no sharp cut-off); inconclusive means no clear call, values can overlap the other calls; inactive means mostly above about 0.92. This is one part of the list.

Experiment: chemical genetic growth profiling, strain panel (AID 1159580);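 further: tested at 20 µM; growth read once vehicle control cultures reached saturation at 30 °C; 1 = growth at the plate median or of vehicle wells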
Conditions: S. cerevisiae deletion strains, growth OD

Measured: normalized growth

O=C(O)C1=C[C@@H](O)[C@@H](O)[C@H](O)C1
inactive: locus YAL013W, strain DEP1, stronger effect = lower value 1.02 | locus YAL021C, strain ccr4, stronger effect = lower value 1 | locus YAL026C, strain drs2, stronger effect = lower value 0.978 | locus YAL030W, strain snc1, stronger effect = lower value 0.969 | locus YBL061C, strain skt5, stronger effect = lower value 0.974 | locus YBR009C, strain hhf1, stronger effect = lower value 0.988 | locus YBR021W, strain FUR4, stronger effect = lower value 1.02 | locus YBR023C, strain chs3, stronger effect = lower value 0.988 | locus YBR171W, strain sec66, stronger effect = lower value 0.985 | locus YBR229C, strain ROT2, stronger effect = lower value 1.01 | locus YBR231C, strain swc5, stronger effect = lower value 0.98 | locus YBR279W, strain paf1, stronger effect = lower value 0.977 | locus YCL011C, strain gbp2, stronger effect = lower value 0.99 | locus YCL016C, strain dcc1, stronger effect = lower value 0.987 | locus YCL029C, strain bik1, stronger effect = lower value 1.01 | locus YCL061C, strain MRC1, stronger effect = lower value 0.989 | locus YCL069W, strain vba3, stronger effect = lower value 0.977 | locus YCR088W, strain abp1, stronger effect = lower value 0.974 | locus YDL005C, strain med2, stronger effect = lower value 0.976 | locus YDL035C, strain GPR1, stronger effect = lower value 1.04 | locus YDL040C, strain nat1, stronger effect = lower value 0.987 | locus YDL074C, strain BRE1, stronger effect = lower value 1.07 | locus YDL101C, strain DUN1, stronger effect = lower value 1.03 | locus YDL134C, strain PPH21, stronger effect = lower value 0.999 | locus YDL185W, strain tfp1, stronger effect = lower value 1.01 | locus YDL192W, strain arf1, stronger effect = lower value 1.02 | locus YDR001C, strain nth1, stronger effect = lower value 0.975 | locus YDR069C, strain doa4, stronger effect = lower value 0.97 | locus YDR101C, strain arx1, stronger effect = lower value 1.04 | locus YDR137W, strain rgp1, stronger effect = lower value 0.977 | locus YDR150W, strain NUM1, stronger effect = lower value 1.02 | locus YDR159W, strain sac3, stronger effect = lower value 0.979 | locus YDR162C, strain NBP2, stronger effect = lower value 1.01 | locus YDR195W, strain ref2 0.946 | locus YDR297W, strain sur2, stronger effect = lower value 0.963 | locus YDR318W, strain mcm21, stronger effect = lower value 0.999 | locus YDR334W, strain swr1, stronger effect = lower value 0.966 | locus YDR335W, strain msn5, stronger effect = lower value 0.976 | locus YDR388W, stronger effect = lower value 1.01 | locus YDR392W, strain spt3, stronger effect = lower value 1.04 | locus YDR502C, strain sam2, stronger effect = lower value 1.01 | locus YEL003W, strain gim4, stronger effect = lower value 0.979 | locus YEL037C, strain rad23, stronger effect = lower value 0.971 | locus YEL061C, strain CIN8 (second series), stronger effect = lower value 0.973 | locus YEL061C, strain CIN8, stronger effect = lower value 1.01 | locus YER015W, strain faa2, stronger effect = lower value 0.988 | locus YER016W, strain bim1, stronger effect = lower value 0.977 | locus YER110C, stronger effect = lower value 1.01 | locus YER111C, strain swi4, stronger effect = lower value 0.967 | locus YER155C, strain BEM2 (second series), stronger effect = lower value 0.958 | locus YER155C, strain BEM2, stronger effect = lower value 1.01 | locus YER167W, strain BCK2, stronger effect = lower value 1.01 | locus YFR010W, strain ubp6, stronger effect = lower value 0.964 | locus YGL078C, strain dbp3, stronger effect = lower value 1.01 | locus YGL086W, strain mad1, stronger effect = lower value 1.07 | locus YGL167C, strain pmr1, stronger effect = lower value 0.977 | locus YGL173C, strain kem1, stronger effect = lower value 0.974 | locus YGL227W, strain vid30, stronger effect = lower value 0.986 | locus YGL240W, strain doc1, stronger effect = lower value 0.988 | locus YGL248W, strain PDE1, stronger effect = lower value 1.03 | locus YGL253W, strain hxk2, stronger effect = lower value 0.984 | locus YGR135W, strain pre9, stronger effect = lower value 1.02 | locus YGR252W, strain gcn5, stronger effect = lower value 0.931 | locus YHR013C, strain ard1, stronger effect = lower value 0.949 | locus YHR027C, strain rpn1, stronger effect = lower value 0.968 | locus YHR030C, strain SLT2, stronger effect = lower value 1.01 and 0.984 | locus YHR079C, strain IRE1 (second series), stronger effect = lower value 1.01 | locus YHR079C, strain IRE1, stronger effect = lower value 0.972 | locus YHR094C, strain hxt1, stronger effect = lower value 0.993 | locus YHR129C, strain ARP1, stronger effect = lower value 1.02 | locus YHR142W, strain chs7, stronger effect = lower value 0.995 | locus YHR200W, strain rpn10, stronger effect = lower value 0.996 | locus YIL066C, strain RNR3, stronger effect = lower value 1.02 | locus YIL073C, strain SPO22, stronger effect = lower value 1.08 | locus YIL125W, strain kgd1, stronger effect = lower value 1.03 | locus YIR030C, strain dcg1, stronger effect = lower value 0.999 | locus YJL092W, strain hpr5, stronger effect = lower value 0.976 | locus YJL095W, strain BCK1 (second series), stronger effect = lower value 0.978 | locus YJL095W, strain BCK1, stronger effect = lower value 1.04 and 0.998 | locus YJL115W, strain asf1, stronger effect = lower value 0.952 | locus YJL129C, strain trk1, stronger effect = lower value 0.981 | locus YJL134W, strain LCB3, stronger effect = lower value 1.01 | locus YJL154C, strain vps35, stronger effect = lower value 0.983 | locus YJL164C, strain tpk1, stronger effect = lower value 0.981 | locus YJL166W, strain qcr8, stronger effect = lower value 0.974 | locus YJL168C, strain set2, stronger effect = lower value 1.01 | locus YJL187C, strain SWE1 (second series), stronger effect = lower value 1.04 | locus YJL187C, strain SWE1, stronger effect = lower value 0.976
